Experimental data as given in publication PMC5700166.

Key:
Assay in all cases: protein-binding microarray (PBM); PBM: ~300 nM protein, 6 mM HEPES pH 7.8, 80 mM KCl, 0.5 mM EDTA, 0.5 mM EGTA, 6% glycerol, 35 ng/ul poly-dIdC, 1% milk, 1 h, room temperature; Ap Aiptasia and Nv Nematostella (sea anemones) / Co Capsaspora / Aq Amphimedon (sponge) / Dm Drosophila / Hu human; RHD is the Rel homology domain; high values mean tight binding
Details in all cases: dsDNA, one strand shown
GST-Ap-NF-kB RHD = target: T1, GST-Ap-NF-kB RHD (Exaiptasia pallida (Aiptasia), UniProt A0A913YAJ5 2-422)
T1 sequence: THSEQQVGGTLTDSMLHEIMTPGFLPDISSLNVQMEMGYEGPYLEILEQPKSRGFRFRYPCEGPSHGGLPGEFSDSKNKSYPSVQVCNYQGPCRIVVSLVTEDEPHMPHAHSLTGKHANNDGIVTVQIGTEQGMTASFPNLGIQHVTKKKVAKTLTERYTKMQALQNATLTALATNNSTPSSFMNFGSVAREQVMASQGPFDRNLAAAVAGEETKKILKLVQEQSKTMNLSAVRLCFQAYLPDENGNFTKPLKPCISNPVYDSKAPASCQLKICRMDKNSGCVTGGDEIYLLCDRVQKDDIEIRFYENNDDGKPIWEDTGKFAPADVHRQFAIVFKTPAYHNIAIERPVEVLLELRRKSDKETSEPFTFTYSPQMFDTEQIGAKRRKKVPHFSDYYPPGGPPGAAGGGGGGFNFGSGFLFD

[1] = target: T2, GST-Nv-NF-kB (Ser allele) (Nematostella vectensis, UniProt A7UNT2 2-411)
T2 sequence: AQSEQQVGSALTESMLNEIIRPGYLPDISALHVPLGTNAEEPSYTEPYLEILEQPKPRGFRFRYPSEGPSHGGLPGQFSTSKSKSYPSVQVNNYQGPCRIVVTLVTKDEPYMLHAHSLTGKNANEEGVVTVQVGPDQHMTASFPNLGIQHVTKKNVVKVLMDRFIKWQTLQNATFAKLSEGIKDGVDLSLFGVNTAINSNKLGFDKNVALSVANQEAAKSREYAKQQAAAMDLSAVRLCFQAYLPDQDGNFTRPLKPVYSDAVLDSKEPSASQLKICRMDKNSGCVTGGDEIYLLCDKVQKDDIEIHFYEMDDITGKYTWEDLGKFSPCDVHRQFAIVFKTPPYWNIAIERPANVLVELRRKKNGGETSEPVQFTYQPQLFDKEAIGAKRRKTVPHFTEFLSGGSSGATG

GST-Co-NF-kB = target: T3, GST-Co-NF-kB (Capsaspora owczarzaki, UniProt F1ARL5 200-546)
T3 sequence: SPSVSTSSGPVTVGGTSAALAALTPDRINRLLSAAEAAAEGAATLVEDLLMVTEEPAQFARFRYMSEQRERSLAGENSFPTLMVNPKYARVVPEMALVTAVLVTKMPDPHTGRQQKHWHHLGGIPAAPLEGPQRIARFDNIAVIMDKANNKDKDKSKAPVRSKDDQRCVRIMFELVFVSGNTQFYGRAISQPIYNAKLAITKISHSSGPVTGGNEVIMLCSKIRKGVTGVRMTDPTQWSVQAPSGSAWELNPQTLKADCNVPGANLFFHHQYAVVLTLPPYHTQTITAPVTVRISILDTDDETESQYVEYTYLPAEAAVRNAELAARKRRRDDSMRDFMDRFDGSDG

GST-Dm-Relish = target: T4, GST-Dm-Relish (Drosophila melanogaster, UniProt Q94527 99-473)
T4 sequence: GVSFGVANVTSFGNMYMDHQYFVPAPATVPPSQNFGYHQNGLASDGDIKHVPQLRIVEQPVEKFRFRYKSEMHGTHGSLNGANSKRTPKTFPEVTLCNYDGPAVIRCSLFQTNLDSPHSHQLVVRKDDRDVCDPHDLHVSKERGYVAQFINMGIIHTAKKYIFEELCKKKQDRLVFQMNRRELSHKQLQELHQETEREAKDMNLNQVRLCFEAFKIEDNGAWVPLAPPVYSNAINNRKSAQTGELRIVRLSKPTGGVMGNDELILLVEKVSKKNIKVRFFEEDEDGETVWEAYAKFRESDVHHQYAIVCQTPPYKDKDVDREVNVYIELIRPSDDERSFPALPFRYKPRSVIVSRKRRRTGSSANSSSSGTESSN

GST-Aq-NF-kB = target: T5, GST-Aq-NF-kB (Amphimedon queenslandica, UniProt A9Y5G7 2-389)
T5 sequence: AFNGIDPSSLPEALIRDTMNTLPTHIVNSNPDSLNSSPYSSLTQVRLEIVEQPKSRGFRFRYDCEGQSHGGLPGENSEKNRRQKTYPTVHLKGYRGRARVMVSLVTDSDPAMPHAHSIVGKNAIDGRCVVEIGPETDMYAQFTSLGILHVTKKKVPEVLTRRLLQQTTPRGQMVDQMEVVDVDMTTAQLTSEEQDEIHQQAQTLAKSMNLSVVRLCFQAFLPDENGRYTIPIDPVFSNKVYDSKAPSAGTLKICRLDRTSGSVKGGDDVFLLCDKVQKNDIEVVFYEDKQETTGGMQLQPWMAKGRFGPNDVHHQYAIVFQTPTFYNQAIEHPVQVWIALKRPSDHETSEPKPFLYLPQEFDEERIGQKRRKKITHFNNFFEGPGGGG

| Sequence | binding signal (GST-Ap-NF-kB RHD) [z-score] | binding signal [1] [z-score] | binding signal (GST-Co-NF-kB) [z-score] | binding signal (GST-Dm-Relish) [z-score] | binding signal (GST-Aq-NF-kB) [z-score] |
| --- | --- | --- | --- | --- | --- |
| CCGATTAACATCAAGGGGGGAGGTGATGTTAATCGGGTCTTGATTCGCTTGACGCTGCTG | 4.12 | 4.04 | 5.65 | 3.23 | 4.07 |
| CCGATTAACATCAAGGGGGGAAATGATGTTAATCGGGTCTTGATTCGCTTGACGCTGCTG | 6.16 | 8.51 | 7.79 | 4.47 | 5.8 |
| CCGATTAACATCATAAGGGGTGTTGATGTTAATCGGGTCTTGATTCGCTTGACGCTGCTG | 2.3 | – | 1.09 | – | 1.91 |
| CCGATTAACATCAGTCCCCCCCATGATGTTAATCGGGTCTTGATTCGCTTGACGCTGCTG | 5.83 | 3.57 | 6.28 | 4.23 | 4.7 |
| CCGATTAACATCACGGCAACCCCTGATGTTAATCGGGTCTTGATTCGCTTGACGCTGCTG | 1.78 | – | – | 1.46 | 2.35 |
| CCGATTAACATCAGGGCATCCCATGATGTTAATCGGGTCTTGATTCGCTTGACGCTGCTG | 1.37 | – | – | 5.99 | 2.34 |
| CCGATTAACATCAGGGGTGCCCATGATGTTAATCGGGTCTTGATTCGCTTGACGCTGCTG | 1.69 | – | – | 3.52 | 1.5 |
| CCGATTAACATCAGGGCATTCCATGATGTTAATCGGGTCTTGATTCGCTTGACGCTGCTG | 1.14 | – | – | 1.84 | 2.1 |
| CCGATTAACATCACGGGGGGGGCTGATGTTAATCGGGTCTTGATTCGCTTGACGCTGCTG | 4.19 | – | 5.11 | 4.98 | 4.34 |
| CCGATTAACATCAGGGATTAACATGATGTTAATCGGGTCTTGATTCGCTTGACGCTGCTG | 1.77 | – | – | 4.89 | 1.83 |
| CCGATTAACATCACGGGATTGCCTGATGTTAATCGGGTCTTGATTCGCTTGACGCTGCTG | 1.39 | – | – | 2.08 | 2.41 |
| CCGATTAACATCACGGGCTTTCCTGATGTTAATCGGGTCTTGATTCGCTTGACGCTGCTG | 1.64 | – | – | 3.81 | 4.66 |
| CCGATTAACATCACGGAGATCCCTGATGTTAATCGGGTCTTGATTCGCTTGACGCTGCTG | 1.39 | – | – | 4.73 | 3.81 |
| CCGATTAACATCACGGACACCCCTGATGTTAATCGGGTCTTGATTCGCTTGACGCTGCTG | 1.65 | – | 1.34 | 1.95 | 2.16 |
